The values that follow come from PubChem BioAssay.

Inconclusive results are not listed. Activity calls are given as the source filed them.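 Rule for the calls, unless noted: active = inhibition above 50%, about 3 SD of the validation set; inactive = the rest.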

Assay [1] in a line: yeast TOR pathway RPL19A-GFP modulators, primary screen, cell-based, S. cerevisiae, multiplex flow cytometry (AID 1862; in the data active = percent of DMSO control GFP below about 86%;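 note: lower values mimic rapamycin by blocking the RPL19A rise seen in DMSO cells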). The following applies: S. cerevisiae RPL19A-GFP strain, flow cytometry fluorescence, 3 h; at 10 µM; stronger effect = lower value. (In general: Flow cytometry measures light scatter and fluorescence of single cells or particles in a stream.)
Assay [2] in a line: modulators of MEP2-GFP levels in yeast, primary screen, S. cerevisiae, multiplex flow cytometry (AID 1867;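 active = GFP response, as percent of the DMSO control, above the screen-wide mean plus 3 SD, about 139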;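 note: median GFP channel fluorescence of barcode-gated MEP2-GFP cells measured by flow cytometry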). The note with it: S. cerevisiae MEP2-GFP strain, 3 h, at 10 µM, stronger effect = higher value, 100% means same as DMSO wells.
The nature of assay [3]: modulators of CIT2-GFP expression in yeast, primary screen, S. cerevisiae, GFP fusion, multiplex flow cytometry (AID 1870;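 active = percent response above a set limit, the screen-wide mean plus 3 SD, cut at about 130% in these data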;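 note: barcoded CIT2-GFP strain pooled with four other GFP strains with rapamycin as positive control; median GFP fluorescence per well over plate mean of DMSO wells so 100% = DMSO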). The following applies: 3 h, at 10 µM, stronger effect = higher value.
Assay [4] can be described thus: modulators of LAP4-GFP expression in yeast, primary screen, S. cerevisiae, multiplex flow cytometry (AID 1873;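 active = GFP signal, as percent of the solvent control, above the screen mean plus 3 SD, about 149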). The following applies: 3 h, at 10 µM, stronger effect = higher value.
A short description of assay [5]: modulators of AGP1-GFP expression in yeast TOR pathway, primary screen, cell-based, multiplex flow cytometry, S. cerevisiae (AID 1887;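 active = GFP signal above the screen-wide mean plus 3 SD, that is over about 124.5% of the solvent control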;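 note: AGP1-GFP fusion strain of S. cerevisiae within a five-strain barcoded multiplex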). The following applies: 3 h, at 10 µM, stronger effect = higher value.
Assay [6] can be described thus: inhibitors of CD8+ T cell-vesicle binding, pilot screen, LFA-1/ICAM-1 modulator project, MLPCN validation set, flow cytometry (AID 2523;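 active = response below a set limit, under 55% cells CD8-positive and vesicle-bound, and CD8 cells' 90th-percentile brightness under 279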;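 for vesicle binding response: mean PE anti-B7-1 fluorescence of CD8+ cells relative to row control; 100% = QL9-loaded vesicles with DMSO vehicle in the same plate row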). The following applies: 2C mouse CD8+ T cells, at 7 µM, stronger effect = lower value; double positive events: measured here: CD8+/vesicle+ event percentage.
Assay [7] concerns the target Integrin beta-1 (Homo sapiens) + Integrin alpha-4 (Homo sapiens) (UniProt P13612+P05556). In words: inhibition of HUTS-21 binding to VLA-4, pilot screen, VLA-4 allosteric modulator project, U937 cells, HUTS-21 mAb, flow cytometry, validation set (AID 2674).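 Note: antibody binding induced by the VLA-4 ligand LDV present at three times its Kd; 0% = LDV ligand with antibody and no compound and 100% = antibody without LDV.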 The note with it: HUTS-21 LIBS mAb binding, at 6.7 µM, stronger effect = higher value, binding induced by LDV ligand.
Assay [8] in a line: superoxide lowering in aged yeast cells, pilot screen, validation compound set (AID 2706;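 active = superoxide response below 65% of plate, a cut near 3 SD across the whole screen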;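 note: yeast exposed to compound for one week at 30 degrees C before staining; 100% = mean of all compound wells on the same plate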). The following applies: S. cerevisiae aging, superoxide DHE fluorescence; at 10 µM; stronger effect = lower value.
Assay [9] concerns the target Beta-adrenergic receptor kinase 1 (Homo sapiens) (UniProt P25098). Put plainly: GRK2 binders displacing RNA aptamer, biochemical, validation, human GRK2, bead flow cytometry (AID 488806;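 active = aptamer binding inhibition above 30%, about 3 SD of noise from non-fluorescent compounds; inactive = inhibition at or below 30%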). The following applies: bead-bound GRK2, FAM-aptamer displacement, at 10 µM, stronger effect = higher value.
Assay [10] has as its target Beta-2 adrenergic receptor (Homo sapiens) (UniProt P07550). Put plainly: beta2AR agonists driving receptor internalization, pilot screen, cell-based, FAP fluorogen, flow cytometry, validation set (AID 504459;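 active = percent response above 42, roughly 3 SD of non-fluorescent test compounds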;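 note: agonist-driven loss of surface beta2AR via internalization measured by FAP dye flow cytometry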). The note with it: Am2.2-beta2AR cells, FAP surface receptor flow cytometry; at 10 µM; stronger effect = higher value.
Assay [11] concerns the target AP-2 complex subunit beta (Homo sapiens) (UniProt P63010). Put plainly: inhibitors of arrestin peptide binding to AP2, pilot screen, biochemical, validation set, GST-AP2 beads, flow cytometry (AID 504541;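 active = inhibition above 54%, about 3 SD of non-fluorescent compounds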;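 note: AP2 carries R879A mutation and is captured from E. coli lysate; bead-bound FITC arrestin peptide fluorescence measuring arrestin peptide binding to AP2; 0% = DMSO wells and 100% = excess unlabeled arrestin peptide control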). The note with it: FITC arrestin peptide, at 10 µM, stronger effect = higher value, AP2 beta2 appendage fragment, R879A mutant.
Assay [12] in a line: yeast V-ATPase proton transport modulators, S. cerevisiae, pHLuorin, HTS validation (AID 504600; in the data active = response above about 15%;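 note: plate controls were DMSO for no effect and reference compound for full effect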). The note with it: S. cerevisiae pHLuorin cytosolic pH, at 10 µM, stronger effect = higher value.
Assay [13] relates to anti-desmoglein-3 scFv antibody binding to human DSG3. Put plainly: inhibitors of anti-DSG3 scFv binding to DSG3, pilot screen, biochemical, validation compound set, bead-based, flow cytometry (AID 588368;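 active = binding below the plate cutoff, the plate median minus 3 SD, with a reading above zero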;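 note: signal is the median channel fluorescence of bead-bound GFP antibody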). The note with it: Protein G beads, DSG3-Fc, scFv-GFP binding, at 10 µM, stronger effect = lower value.
Assay [14] can be described thus: inhibitors of fungal efflux pumps CDR1, CDR2, MDR1, pilot screen, validation compound set, multiplex, phenotypic (AID 588506;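 active = efflux inhibition above 0.42, the validation set average plus 4 SD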;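 note: Nile Red retained in cells so higher fluorescence means more efflux inhibition; 0 = negative control wells and 1 = enniatin B 25 µM full block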). The note with it: S. cerevisiae pump-expressing triplex, Nile Red efflux flow cytometry; at 10 µM; stronger effect = higher value; the pumps come from Candida albicans.
Assay [15] deals with ATP-binding cassette sub-family B member 6 (Homo sapiens) (UniProt Q9NP58). Put plainly: ABCB6 transporter inhibitors, pilot screen, K562-ABCB6 cells, flow cytometry, validation set (AID 588550;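 active = inhibition above the screen-wide mean plus 3 SD, about 51%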;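 note: 0% = DMSO wells and 100% = benzethonium chloride 70 µM positive control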). The note with it: K562-ABCB6 porphyrin accumulation, 1 h, at 10 µM, stronger effect = higher value.
Assay [16] is described as follows: promoters of myeloid differentiation in arrested cells, primary screen, cell-based, GFP/MAC1 double positive, flow cytometry, validation set (AID 588685;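 active = differentiation response of at least 50%, scaled between solvent and reference control, from cells with both markers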;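 note: compound exposure lasts four days before antibody staining and flow analysis; 0% = DMSO wells and 100% = 5 µM fulvestrant positive control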). The note with it: ER-HoxA9 marrow cells, stronger effect = higher value, normalized: vehicle 0, fulvestrant 100.

The term inhibition denotes the change of the read-out against control, counted positive when it falls.

Chain of AP-2 complex subunit beta (Homo sapiens) (P63010 whole entry, looked up, the tested form may be a part, one chain of several): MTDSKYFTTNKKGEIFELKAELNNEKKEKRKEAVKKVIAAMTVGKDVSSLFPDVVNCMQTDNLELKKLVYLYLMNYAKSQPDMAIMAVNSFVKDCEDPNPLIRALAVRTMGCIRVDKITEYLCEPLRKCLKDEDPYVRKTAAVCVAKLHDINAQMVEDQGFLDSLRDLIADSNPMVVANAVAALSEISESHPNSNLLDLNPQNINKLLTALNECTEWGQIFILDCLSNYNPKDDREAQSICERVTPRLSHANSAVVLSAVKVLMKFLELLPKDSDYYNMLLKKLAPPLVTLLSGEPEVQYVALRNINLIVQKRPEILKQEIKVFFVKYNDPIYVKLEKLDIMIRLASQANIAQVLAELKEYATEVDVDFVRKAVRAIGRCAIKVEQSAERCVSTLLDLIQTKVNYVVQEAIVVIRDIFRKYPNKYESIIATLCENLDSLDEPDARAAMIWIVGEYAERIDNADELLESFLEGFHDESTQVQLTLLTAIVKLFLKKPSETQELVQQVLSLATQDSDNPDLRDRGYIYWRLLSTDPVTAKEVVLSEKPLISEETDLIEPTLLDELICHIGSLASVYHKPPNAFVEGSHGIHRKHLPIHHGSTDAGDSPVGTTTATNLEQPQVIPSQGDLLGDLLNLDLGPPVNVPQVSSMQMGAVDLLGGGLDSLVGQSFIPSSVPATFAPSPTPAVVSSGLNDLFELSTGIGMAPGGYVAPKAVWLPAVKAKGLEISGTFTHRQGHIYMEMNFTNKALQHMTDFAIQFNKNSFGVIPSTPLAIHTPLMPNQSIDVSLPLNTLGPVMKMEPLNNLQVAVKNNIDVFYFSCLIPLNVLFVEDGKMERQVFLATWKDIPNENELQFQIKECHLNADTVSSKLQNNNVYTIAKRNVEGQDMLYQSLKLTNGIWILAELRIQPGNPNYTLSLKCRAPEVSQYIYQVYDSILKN
Chain of Beta-2 adrenergic receptor (Homo sapiens) (P07550 whole entry, looked up): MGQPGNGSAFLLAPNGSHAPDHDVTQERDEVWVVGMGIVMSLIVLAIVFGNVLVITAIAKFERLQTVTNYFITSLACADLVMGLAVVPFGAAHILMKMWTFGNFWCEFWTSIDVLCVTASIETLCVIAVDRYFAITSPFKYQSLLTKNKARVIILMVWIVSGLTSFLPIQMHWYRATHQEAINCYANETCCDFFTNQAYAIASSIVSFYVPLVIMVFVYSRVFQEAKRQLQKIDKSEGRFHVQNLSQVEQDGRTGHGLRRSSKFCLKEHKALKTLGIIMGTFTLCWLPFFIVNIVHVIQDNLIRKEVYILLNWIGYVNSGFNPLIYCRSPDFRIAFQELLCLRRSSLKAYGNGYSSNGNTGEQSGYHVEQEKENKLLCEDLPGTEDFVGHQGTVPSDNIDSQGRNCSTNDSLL
Chain of ATP-binding cassette sub-family B member 6 (Homo sapiens) (Q9NP58 whole entry, looked up): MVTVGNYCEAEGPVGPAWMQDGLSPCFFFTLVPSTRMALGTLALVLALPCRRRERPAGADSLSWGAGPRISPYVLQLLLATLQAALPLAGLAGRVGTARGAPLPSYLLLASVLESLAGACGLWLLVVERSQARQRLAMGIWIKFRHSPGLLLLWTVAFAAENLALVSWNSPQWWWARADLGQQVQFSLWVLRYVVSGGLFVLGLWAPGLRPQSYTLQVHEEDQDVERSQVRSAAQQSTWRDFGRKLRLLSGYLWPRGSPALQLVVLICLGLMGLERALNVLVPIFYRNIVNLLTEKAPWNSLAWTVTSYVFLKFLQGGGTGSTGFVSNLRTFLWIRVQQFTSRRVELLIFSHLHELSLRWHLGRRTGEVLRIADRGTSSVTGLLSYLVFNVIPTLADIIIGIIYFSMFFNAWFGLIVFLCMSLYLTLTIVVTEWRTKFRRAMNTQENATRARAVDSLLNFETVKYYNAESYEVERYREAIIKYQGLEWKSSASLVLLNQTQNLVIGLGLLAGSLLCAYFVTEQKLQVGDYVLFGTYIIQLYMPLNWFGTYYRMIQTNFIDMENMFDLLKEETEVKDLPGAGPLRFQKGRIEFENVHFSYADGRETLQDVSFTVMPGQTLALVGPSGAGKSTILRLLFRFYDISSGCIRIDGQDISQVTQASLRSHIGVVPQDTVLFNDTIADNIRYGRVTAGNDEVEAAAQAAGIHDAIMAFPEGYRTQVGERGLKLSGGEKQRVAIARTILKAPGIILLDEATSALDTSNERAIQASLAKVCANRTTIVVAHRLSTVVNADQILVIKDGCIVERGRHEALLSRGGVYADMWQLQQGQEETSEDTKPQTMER
Chain of Integrin beta-1 (Homo sapiens) + Integrin alpha-4 (Homo sapiens) (P05556 whole entry, looked up): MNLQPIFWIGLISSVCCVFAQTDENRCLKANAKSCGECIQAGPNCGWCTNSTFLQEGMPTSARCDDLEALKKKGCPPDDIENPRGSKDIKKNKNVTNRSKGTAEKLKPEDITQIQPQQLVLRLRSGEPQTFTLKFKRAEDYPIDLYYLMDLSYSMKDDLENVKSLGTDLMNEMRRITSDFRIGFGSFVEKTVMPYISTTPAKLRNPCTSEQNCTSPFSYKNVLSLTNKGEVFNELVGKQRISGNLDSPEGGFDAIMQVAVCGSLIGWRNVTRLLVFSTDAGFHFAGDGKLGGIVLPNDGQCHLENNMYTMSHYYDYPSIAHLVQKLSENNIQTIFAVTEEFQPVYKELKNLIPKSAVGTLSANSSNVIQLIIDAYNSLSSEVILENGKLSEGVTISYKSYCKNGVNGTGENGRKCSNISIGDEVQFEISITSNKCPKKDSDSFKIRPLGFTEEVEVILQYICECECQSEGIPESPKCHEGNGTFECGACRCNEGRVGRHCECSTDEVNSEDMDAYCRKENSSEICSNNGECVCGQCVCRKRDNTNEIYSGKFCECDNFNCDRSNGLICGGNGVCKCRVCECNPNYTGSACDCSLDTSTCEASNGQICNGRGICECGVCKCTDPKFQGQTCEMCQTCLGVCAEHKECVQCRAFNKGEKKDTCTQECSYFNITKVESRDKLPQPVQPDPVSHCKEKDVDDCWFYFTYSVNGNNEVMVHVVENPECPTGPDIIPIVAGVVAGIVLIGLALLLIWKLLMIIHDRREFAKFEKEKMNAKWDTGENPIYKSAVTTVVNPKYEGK
Chain of Integrin beta-1 (Homo sapiens) + Integrin alpha-4 (Homo sapiens) (P13612 whole entry, looked up): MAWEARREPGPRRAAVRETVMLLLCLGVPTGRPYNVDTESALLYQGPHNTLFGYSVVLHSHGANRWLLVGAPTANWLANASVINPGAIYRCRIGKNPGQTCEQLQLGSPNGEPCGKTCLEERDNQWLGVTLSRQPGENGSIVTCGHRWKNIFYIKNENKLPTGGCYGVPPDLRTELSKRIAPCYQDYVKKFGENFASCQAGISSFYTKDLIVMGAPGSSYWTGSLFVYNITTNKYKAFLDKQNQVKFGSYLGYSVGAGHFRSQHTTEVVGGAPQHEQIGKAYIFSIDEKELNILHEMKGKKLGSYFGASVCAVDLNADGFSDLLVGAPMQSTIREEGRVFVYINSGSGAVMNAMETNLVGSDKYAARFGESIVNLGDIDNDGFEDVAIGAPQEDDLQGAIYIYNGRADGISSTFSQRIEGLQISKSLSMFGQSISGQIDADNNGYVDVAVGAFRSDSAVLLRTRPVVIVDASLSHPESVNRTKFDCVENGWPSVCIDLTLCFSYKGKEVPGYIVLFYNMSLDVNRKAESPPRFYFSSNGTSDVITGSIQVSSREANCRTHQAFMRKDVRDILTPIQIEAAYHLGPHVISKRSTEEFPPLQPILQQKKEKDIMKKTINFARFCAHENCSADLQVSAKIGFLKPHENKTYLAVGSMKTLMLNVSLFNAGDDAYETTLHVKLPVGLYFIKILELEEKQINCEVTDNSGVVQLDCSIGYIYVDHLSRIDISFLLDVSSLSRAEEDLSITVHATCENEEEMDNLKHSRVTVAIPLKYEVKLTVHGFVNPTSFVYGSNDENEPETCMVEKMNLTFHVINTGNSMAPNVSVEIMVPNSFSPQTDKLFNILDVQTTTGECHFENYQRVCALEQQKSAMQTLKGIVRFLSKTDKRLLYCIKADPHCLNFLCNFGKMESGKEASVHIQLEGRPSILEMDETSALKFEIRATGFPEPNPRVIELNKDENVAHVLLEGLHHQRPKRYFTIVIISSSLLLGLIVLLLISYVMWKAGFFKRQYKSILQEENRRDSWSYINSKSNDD
Chain of Beta-adrenergic receptor kinase 1 (Homo sapiens) (P25098 whole entry, looked up): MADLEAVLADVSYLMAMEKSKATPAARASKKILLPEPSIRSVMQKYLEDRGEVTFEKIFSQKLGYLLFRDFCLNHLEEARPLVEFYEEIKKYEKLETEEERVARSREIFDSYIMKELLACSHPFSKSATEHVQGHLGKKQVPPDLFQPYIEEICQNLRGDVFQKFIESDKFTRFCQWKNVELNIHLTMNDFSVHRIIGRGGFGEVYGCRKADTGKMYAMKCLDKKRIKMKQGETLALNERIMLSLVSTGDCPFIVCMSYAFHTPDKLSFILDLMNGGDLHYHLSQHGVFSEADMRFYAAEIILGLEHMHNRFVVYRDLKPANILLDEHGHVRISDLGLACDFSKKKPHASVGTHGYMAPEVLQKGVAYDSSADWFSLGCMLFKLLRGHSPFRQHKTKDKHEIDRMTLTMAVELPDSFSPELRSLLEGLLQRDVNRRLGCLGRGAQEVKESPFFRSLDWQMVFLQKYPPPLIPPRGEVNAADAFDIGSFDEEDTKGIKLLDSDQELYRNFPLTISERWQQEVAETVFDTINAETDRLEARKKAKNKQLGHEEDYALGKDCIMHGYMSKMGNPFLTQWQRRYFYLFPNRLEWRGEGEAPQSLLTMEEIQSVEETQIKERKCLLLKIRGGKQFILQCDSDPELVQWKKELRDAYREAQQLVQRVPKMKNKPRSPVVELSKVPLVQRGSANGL

For the compound `CCOC(=O)n1c(=O)oc2ccccc21`, the percent of DMSO control GFP in assay [1] is 97% (inactive). Moreover, the GFP response vs DMSO in assay [2] is 104% (inactive); in [4], 102% (inactive). Also, the percent response of DMSO control in [3] was 102% (inactive). Besides, the GFP response, % of DMSO in assay [5] is 107% (inactive). The double positive events in assay [6] is 62.5%. Further, in [6], the vesicle binding response was 196% (inactive). For the same compound, the inhibition in assay [7] is 6.55% (inactive); in assay [11], -0.08% (inactive); in assay [15], 3% (inactive). In addition, in assay [8], the superoxide response (% of plate) was 105% (inactive). Besides, the aptamer binding inhibition in assay [9] was 7% (inactive). Further, the values for the response in assay [10] and in assay [12] were -19.8% (inactive) and 10.2% (inactive), respectively. Also, the binding (% of control) in assay [13] was 107% (inactive). Moreover, the efflux inhibition (fraction of control) in [14] was 0.08 (inactive). Also, in assay [16], the differentiation response was -4.99% (inactive).

`COc1ccc(C(Cl)=C(c2ccc(OC)cc2)c2ccc(OC)cc2)cc1`: in assay [1], the percent of DMSO control GFP is 102% (inactive). The GFP response vs DMSO is 109% (inactive) in assay [2] and 90.7% (inactive) in [4]. Further, the percent response of DMSO control in assay [3] was 91.9% (inactive). For the same compound, in [5], the GFP response, % of DMSO is 98% (inactive). The double positive events in assay [6] is 62.9%. Moreover, the vesicle binding response in assay [6] was 934% (inactive). Moreover, the inhibition in assay [7] is -8.75% (inactive); in [11], 18.5% (inactive); in assay [15], 7% (inactive). In addition, the superoxide response (% of plate) in assay [8] is 95.2% (inactive). Besides, the aptamer binding inhibition in [9] is 4% (inactive). In addition, the figures for the response in assay [10] and in [12] were 1.32% (inactive) and -2.47% (inactive), respectively. In [13], the binding (% of control) was 95.8% (inactive). In addition, the efflux inhibition (fraction of control) in assay [14] is 0.18 (inactive). Also, the differentiation response in assay [16] is 6.11% (inactive).

For the compound `Nc1ccc2nc(Cc3ccccc3)[nH]c2c1`, in [1], the percent of DMSO control GFP is 90.2% (inactive). The GFP response vs DMSO in assay [2] was 150% (active); in assay [4], 82.5% (inactive). In assay [3], the percent response of DMSO control was 108% (inactive). For the same compound, the GFP response, % of DMSO in [5] was 89.4% (inactive). Moreover, the double positive events in assay [6] came to 60.5%. In addition, in assay [6], the vesicle binding response was 192% (inactive). Moreover, the inhibition was 3.55% (inactive) in [7], -0.76% (inactive) in assay [11] and 3% (inactive) in assay [15]. Moreover, the superoxide response (% of plate) in assay [8] was 102% (inactive). The aptamer binding inhibition in assay [9] was 7% (inactive). For the same compound, the response in assay [10] is 10.6% (inactive); in [12], -0.84% (inactive). For the same compound, the binding (% of control) in [13] was 98% (inactive). Moreover, in assay [14], the efflux inhibition (fraction of control) was 0.48 (active). For the same compound, in assay [16], the differentiation response was 15.6% (inactive).

With `COc1ccc(CN2CCC(=O)NC2=O)cc1`, the percent of DMSO control GFP in assay [1] is 102% (inactive). The GFP response vs DMSO in [2] and in [4] was 105% (inactive) in each case. Further, the percent response of DMSO control in assay [3] is 97.7% (inactive). In addition, the GFP response, % of DMSO in [5] was 96.5% (inactive). The double positive events in assay [6] worked out at 59.9%. For the same compound, in [6], the vesicle binding response was 170% (inactive). In addition, the results for the inhibition in assay [7], in [11] and in assay [15] were 3.67% (inactive), 33.2% (inactive) and 2% (inactive), respectively. In addition, the superoxide response (% of plate) in assay [8] is 101% (inactive). Also, the aptamer binding inhibition in assay [9] was -2% (inactive). For the same compound, the response in assay [10] was -1.29% (inactive); in assay [12] it was -0.38% (inactive). Further, the binding (% of control) in [13] was 81.3% (inactive). Besides, in assay [14], the efflux inhibition (fraction of control) was 0.08 (inactive). For the same compound, the differentiation response in [16] was 116% (active).

As to `c1ccc(-c2ccc(C(c3ccccc3)n3ccnc3)cc2)cc1` (stereo not given), the percent of DMSO control GFP in assay [1] was 99.8% (inactive). Besides, the GFP response vs DMSO was 104% (inactive) in assay [2] and 115% (inactive) in assay [4]. For the same compound, in [3], the percent response of DMSO control was 101% (inactive). The GFP response, % of DMSO in assay [5] was 111% (inactive). Further, in assay [6], the double positive events came to 66.2%. Further, the vesicle binding response in assay [6] is 187% (inactive). Also, the inhibition in assay [7] is 8.25% (inactive); in assay [11] it was -14.1% (inactive); in assay [15] it was 0% (inactive). Further, the superoxide response (% of plate) in assay [8] is 209% (inactive). Besides, in assay [9], the aptamer binding inhibition was 7% (inactive). The response in assay [10] was 0.23% (inactive); in [12], 15.5% (active). Besides, in assay [13], the binding (% of control) is 101% (inactive). Also, the efflux inhibition (fraction of control) in assay [14] is -0.04 (inactive). Besides, the differentiation response in assay [16] is -2.03% (inactive).
